The whole screen tested about 5,500 compounds, of which about 2,000 (36%) were called active. About 18% were inconclusive and are not listed. No stated cut-off is given here; in the data, active means normalized growth mostly below about 0.91 (no sharp cut-off); inconclusive means no clear call, values can overlap the other calls; inactive means mostly above about 0.92. The list shows a part of the results.
Experiment: chemical genetic growth profiling, strain panel (AID 1159580);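 further: tested at 20 µM; growth read once vehicle control cultures reached saturation at 30 °C; 1 = growth at the plate median or of vehicle wells; lower values mean less growth of the strain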
Details: S. cerevisiae deletion strains, growth OD

Measured: normalized growth

CC1CN(S(=O)(=O)c2cccc3cnccc23)CCN1 (stereo not drawn)
inactive: locus YAL040C, strain CLN3, hits give low values 1.01 | locus YCL061C, strain MRC1 (second series), hits give low values 1.01 | locus YDR363W, strain ESC2, hits give low values 1.02 | locus YER002W, strain NOP16, hits give low values 1 | locus YGR078C, strain PAC10, hits give low values 1.02 | locus YJR075W, strain HOC1, hits give low values 0.996 | locus YMR307W, strain GAS1, hits give low values 0.997 | locus YNL128W, strain TEP1, hits give low values 1.01 | locus YNL153C, strain GIM3, hits give low values 1.01 | locus YNL175C, strain NOP13, hits give low values 1.01 | locus YNL197C, strain WHI3, hits give low values 1.01 | locus YNL224C, strain SQS1, hits give low values 1.03 | locus YNL322C, strain KRE1, hits give low values 0.999 | locus YOR083W, strain WHI5 (second series), hits give low values 1.02 | locus YPL055C, strain LGE1, hits give low values 1.02 | locus YPL241C, strain CIN2, hits give low values 1

NC(=O)c1ccc(N)nc1
inactive: locus YAL021C, strain ccr4, hits give low values 0.994 | locus YAL026C, strain drs2, hits give low values 1.01 | locus YAL030W, strain snc1, hits give low values 0.982 | locus YBR009C, strain hhf1, hits give low values 0.99 | locus YBR023C, strain chs3, hits give low values 0.995 | locus YBR171W, strain sec66, hits give low values 1.02 | locus YBR231C, strain swc5, hits give low values 0.989 | locus YBR279W, strain paf1, hits give low values 0.982 | locus YCL011C, strain gbp2, hits give low values 1 | locus YCL016C, strain dcc1, hits give low values 1 | locus YCL069W, strain vba3, hits give low values 1.01 | locus YCR088W, strain abp1, hits give low values 1.01 | locus YDL005C, strain med2, hits give low values 0.987 | locus YDL040C, strain nat1, hits give low values 0.988 | locus YDR001C, strain nth1, hits give low values 1.01 | locus YDR069C, strain doa4, hits give low values 0.981 | locus YDR137W, strain rgp1, hits give low values 1 | locus YDR159W, strain sac3, hits give low values 0.978 | locus YDR195W, strain ref2 0.942 | locus YDR297W, strain sur2, hits give low values 0.999 | locus YDR334W, strain swr1, hits give low values 0.99 | locus YDR335W, strain msn5, hits give low values 1 | locus YDR392W, strain spt3, hits give low values 1 | locus YEL003W, strain gim4, hits give low values 1 | locus YEL037C, strain rad23, hits give low values 1.01 | locus YEL061C, strain CIN8 (second series), hits give low values 1 | locus YER015W, strain faa2, hits give low values 0.997 | locus YER016W, strain bim1, hits give low values 0.997 | locus YER111C, strain swi4, hits give low values 1.01 | locus YER155C, strain BEM2 (second series), hits give low values 1.01 | locus YFR010W, strain ubp6, hits give low values 1 | locus YGL167C, strain pmr1, hits give low values 0.999 | locus YGL173C, strain kem1, hits give low values 0.993 | locus YGL227W, strain vid30, hits give low values 1.01 | locus YGL240W, strain doc1, hits give low values 1 | locus YGL253W, strain hxk2, hits give low values 1.01 | locus YHR013C, strain ard1, hits give low values 0.979 | locus YHR027C, strain rpn1, hits give low values 0.998 | locus YHR030C, strain SLT2, hits give low values 1.03 | locus YHR079C, strain IRE1, hits give low values 1.02 | locus YHR142W, strain chs7, hits give low values 1.01 | locus YJL092W, strain hpr5, hits give low values 1 | locus YJL095W, strain BCK1 (second series), hits give low values 0.989 | locus YJL095W, strain BCK1, hits give low values 1.03 | locus YJL115W, strain asf1, hits give low values 1 | locus YJL129C, strain trk1, hits give low values 1.01 | locus YJL154C, strain vps35, hits give low values 0.995 | locus YJL164C, strain tpk1, hits give low values 0.978 | locus YJL166W, strain qcr8, hits give low values 1.01 | locus YJR066W, strain TOR1, hits give low values 0.951 | locus YKL160W, strain elf1, hits give low values 0.975 | locus YKR026C, strain gcn3, hits give low values 1.01 | locus YKR091W, strain srl3, hits give low values 0.997 | locus YLL001W, strain dnm1, hits give low values 1.01 | locus YLL026W, hits give low values 0.999 | locus YLL041C, strain sdh2, hits give low values 1 | locus YLR027C, strain aat2, hits give low values 1.01 | locus YLR113W, strain HOG1, hits give low values 1.02 | locus YLR221C, strain rsa3, hits give low values 0.995 | locus YLR258W, strain gsy2, hits give low values 1 | locus YLR262C, strain YPT6 (second series), hits give low values 1.01 | locus YLR320W, strain mms22, hits give low values 0.995 | locus YLR342W, strain FKS1, hits give low values 0.996 | locus YLR357W, strain rsc2, hits give low values 0.967 | locus YLR370C, strain arc18, hits give low values 1 | locus YLR384C, strain iki3, hits give low values 0.986 | locus YML120C, strain ndi1, hits give low values 0.987 | locus YMR058W, strain fet3, hits give low values 0.999 | locus YMR125W, strain sto1, hits give low values 1.01 | locus YMR129W, hits give low values 0.983 | locus YMR205C, strain PFK2, hits give low values 0.998 | locus YMR231W, strain pep5, hits give low values 1 | locus YNL071W, strain lat1, hits give low values 0.99 | locus YNL183C, strain NPR1, hits give low values 0.961 | locus YNL209W, strain ssb2, hits give low values 0.996 | locus YNL248C, strain rpa49, hits give low values 1.01 | locus YNL322C, strain KRE1 (second series), hits give low values 0.986 | locus YNR049C, strain mso1, hits give low values 1.01 | locus YOR001W, strain rrp6, hits give low values 0.997 | locus YOR070C, strain gyp1, hits give low values 0.993 | locus YOR080W, strain dia2, hits give low values 0.993 | locus YOR083W, strain WHI5, hits give low values 1 | locus YOR106W, strain vam3, hits give low values 1.01 | locus YOR231W, strain MKK1, hits give low values 1.05 | locus YOR265W, strain rbl2, hits give low values 0.993 | locus YOR270C, strain vph1, hits give low values 1.02 | locus YOR290C, strain snf2, hits give low values 1.01 | locus YPL051W, strain arl3, hits give low values 0.993 | locus YPL078C, strain atp4, hits give low values 1 | locus YPL106C, strain sse1, hits give low values 0.992 | locus YPL240C, strain hsp82, hits give low values 0.993 | locus YPL256C, strain CLN2, hits give low values 1.03

From PubChem BioAssay AID1159580 (chemical genetic matrix, 2015)
